Measured values: PubChem BioAssay (NCATS)
Records with an inconclusive call do not appear. Active and inactive are the calls of the source. Calls come from the whole dose curve; as a rule, active = well fitted inhibition curve with a large enough effect; inconclusive = small, poorly fitted or top-dose-only effect; inactive = flat fitted curve, though single readings scatter.

What was measured:
Experiment in all cases: qHTS profiling for inhibitors of Plasmodium falciparum proliferation (AID 504749); note: nearly all actives have a fitted effect of over 60% in size
Conditions in all cases: P. falciparum in erythrocytes, SYBR Green DNA, 72 h; series mostly up to 28.7 µM
ATS95 = system: ATS95
In short: (§1)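 P. falciparum-infected erythrocytes (0.3% parasitemia, 2.5% hematocrit final) were exposed to compounds for 72 h at 37 C in 5% CO2, then lysed with SYBR Green buffer overnight at room temperature; parasite DNA fluorescence was normalized to artemisinin and DMSO controls.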

C2A = system: C2A
In short: as §1

CP215 = system: CP215
In short: as §1

CP238 = system: CP238
In short: as §1

CP250 = system: CP250
In short: as §1

CP252 = system: CP252
In short: as §1

CP256 = system: CP256
In short: as §1

CP262 = system: CP262
In short: as §1

CP265 = system: CP265
In short: as §1

CP268 = system: CP268
In short: as §1

CP269 = system: CP269
In short: as §1

CP325 = system: CP325
In short: as §1

CP329 = system: CP329
In short: as §1

CP335 = system: CP335
In short: as §1

Dd2 = system: Dd2
In short: as §1

ECU = system: ECU
In short: as §1

P93_24 = system: P93_24
In short: as §1

PAD = system: PAD
In short: as §1

PC26 = system: PC26
In short: as §1

SC27B = system: SC27B
In short: as §1

Measured: Potency

CN=C(N)NCCCC(N)C(=O)O (stereo not given)
inactive: all assays above
